Many of the other results were omitted from the sample, so hits are more common in it than they were.
TTR transcr act – TTR transcription activators in neuroblastoma reporter cells, primary screen, cell-based, luminescence, SH-SY5Y, TTR promoter Gaussia luciferase; 100% = recombinant luciferase protein wells; activation, % at 16.7 µM; 1.3% of 92,000 active; AID 1117267, 2014;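 active means activation above the mean of all tested compounds plus 3 SD, cut at about 9.5% in these data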;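 further: cells exposed to compounds for one day before reading; 0% = median of all test compound wells on the plate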
HuH7 TTR inh – TTR promoter reporter inhibitors in hepatoma cells, counter-screen for TTR transcription activator project, cell-based, luminescence, HuH7 hepatoma; shares compounds with TTR transcr act; HuH7 TTR promoter-Gaussia luciferase reporter; inhibition, % at 16.7 µM; 4% of 1,100 active;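 active means average inhibition above the solvent-only control wells' mean plus 3 SD, cut at about 15% in these data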;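 further: 0% = cells with DMSO only and 100% = cells with inhibitor control FD; inhibitors lower well luminescence so higher value means more inhibition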
TTR up confirm – TTR transcription activators, retest, confirmation, cell-based, luminescence, SH-SY5Y, triplicate; shares compounds with TTR transcr act; SHSY5Y TTR promoter Gaussia luciferase; 100% = purified Lucia enzyme wells, no cells; activation, % at 16.7 µM; 1,100 tested, under 10 active; AID 1117280, 2014;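 active means mean activation above a set limit taken from the earlier primary screen, cut at about 11% in these data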;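 further: 0% = DMSO-treated cells and 100% = recombinant Lucia luciferase without cells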
* marks the source's active call; other numbers are inactive results.

For Cc1ccc(N2C(=O)CC(Cn3nc(C)cc3C)C2=O)cc1 (stereo not drawn) the results were TTR transcr act -1.4.
`COc1ccc([C@H]2N[C@]3(CCCN(Cc4cccn4C)C3=O)[C@H]3C(=O)N(C)C(=O)[C@@H]23)cc1` gave TTR transcr act -0.4.
Screening C[C@H]1[C@@H](OC(=O)Nc2cc(Cl)ccc2Cl)CC[C@@]23CCCN2C(=O)CCC[C@@H]13 returned TTR transcr act -1.4.
For O=C(C1CCCCC1)N1C[C@H](n2cc(-c3ccc(F)cc3)nn2)[C@@H](O)C[C@@H]1c1ccccc1 the results were TTR transcr act 12.9*, HuH7 TTR inh -7.2 and TTR up confirm -1.1.
CC1(c2ccccc2)NC(=O)N(CC(=O)N(c2ccccc2)C2CCS(=O)(=O)C2)C1=O (stereo not drawn) was read as TTR transcr act 13.7*, HuH7 TTR inh -16.6 and TTR up confirm 1.5.
`O=S(=O)(c1ccc(Cl)nc1)N1CCN(Cc2ccc3c(c2)OCO3)CC1` gave TTR transcr act -1.2.
For Cc1cc(C)cc(NC(=O)OC2CC3CC2[C@H]2CCCCN2[C@H]3C)c1 (stereo partly drawn) the results were TTR transcr act 2.2.
For Fc1ccc(CC2CCN(c3ncnc4sccc34)CC2)cc1 the results were TTR transcr act -1.0.
Screening Cc1cc(Cl)ccc1OCC(=O)N/N=C/c1ccc[nH]1 returned TTR transcr act 0.3.
NC(=O)c1nsc(C(=O)N(CC(=O)NC2CCCCC2)c2cccc(F)c2)c1N was read as TTR transcr act 1.3.
For Cc1onc(C(=O)N2CCN(C(c3ccc(F)cc3)c3ccc(F)cc3)CC2)c1[N+](=O)[O-] the results were TTR transcr act -3.0.
Screening CSCC[C@H](NC(=O)[C@H]1CC[C@H](CNC(=O)[C@@H]2CCCN2)CC1)C(=O)O returned TTR transcr act 0.5.
COP1(=O)CCOCC[C@H](CC(C)C)NC(=O)[C@H](CC(C)C)N1 (stereo partly drawn) was read as TTR transcr act -1.4.
O=C(c1ccc(C(F)(F)F)cc1)N1CCC(=O)N([C@H](COCc2ccc(C(F)(F)F)cc2)Cc2ccccc2)CC1 was read as TTR transcr act -1.3.
`COC(=O)c1ccc(NC(=O)CSc2nnc(C)n2-c2ccccc2)cc1` gave TTR transcr act -0.4.
`COC(=O)[C@]12C[C@H](CC(=O)N3CCCC3)C(=O)N(CCc3ccc(OC)c(OC)c3)C1=C[C@H](C(C)C)O[C@@H]2C1CC1` gave TTR transcr act 0.3.
Screening COc1ccc(C2=Nn3c(nnc3-c3ccc(OC)cc3)SC2)cc1 returned TTR transcr act -0.7.
For N#Cc1ccc(Oc2ccc(/C=N/O)cn2)cc1 the results were TTR transcr act 80.8*, HuH7 TTR inh -0.3 and TTR up confirm -0.6.
Screening Cn1c(NC(=O)c2ccccc2C(F)(F)F)cc(=O)n(C)c1=O returned TTR transcr act -0.5.
`CC(CCCCCCCCC(=O)O)N(CCO)C(=O)OC(C)(C)C` (stereo not drawn) gave TTR transcr act 10.4*, HuH7 TTR inh -4.5 and TTR up confirm -0.3.
COC(=O)[C@]12C[C@H](CC(=O)N3CCN(C(=O)C4CC4)CC3)C(=O)N(Cc3ccccc3)C1=C[C@H](COCc1ccccc1)O[C@@H]2C was read as TTR transcr act -0.1.
Cc1cc(OCc2cc3c(cc2Cl)OCO3)c2c(C)cc(=O)oc2c1 was read as TTR transcr act 11.3*, HuH7 TTR inh -17.2 and TTR up confirm 1.0.
For Cc1ccnc(SCc2cc(=O)c(OC(=O)c3ccc(C)c([N+](=O)[O-])c3)co2)n1 the results were TTR transcr act -1.5.
Cc1cccn2cc(-c3ccc(S(=O)(=O)N4CCOCC4)cc3)nc12 was read as TTR transcr act 0.0.
Screening CC(C)n1nnnc1C1(C)CSCC(=O)N1Cc1cccc(F)c1 (stereo not drawn) returned TTR transcr act -0.5.
Screening CC(C)(C)S(=O)(=O)N1C[C@@H]2C(=C(CCO)C[C@@H]3C(=O)N(c4ccccc4)C(=O)[C@@H]32)[C@H]1CCO returned TTR transcr act 0.8.
Screening C=C(Cl)COc1cc(C)cc2oc(=O)cc(CC)c12 returned TTR transcr act -2.8.
`CCOc1ccc(N(C(C)=O)c2nc(C)cc(C)c2C#N)cc1` gave TTR transcr act 19.3*, HuH7 TTR inh -6.4 and TTR up confirm 0.2.
c1ccc(SCc2nc3ccccc3[nH]2)nc1 was read as TTR transcr act 14.0*, HuH7 TTR inh -23.0 and TTR up confirm 1.3.
For CCCCCCC[C@H](N)[C@H](O)C(=O)N(C)[C@@H](CCS(C)=O)C(=O)N[C@@H](Cc1ccc(O)cc1)C(=O)O (stereo partly drawn) the results were TTR transcr act -0.5.
O=C(Nc1ccc(F)cc1)OCCN1CCCC12CCC(c1ccccc1)CC2 (stereo not drawn) was read as TTR transcr act 0.0.
`COC(=O)[C@]12CCCCC=C1N(Cc1ccc(OC)cc1)C(=O)[C@@H]2CC(=O)NCC12CC3CC(CC(C3)C1)C2` gave TTR transcr act -1.9.
`COC(=O)[C@]12C[C@H](CC(=O)N3CCCCC3)C(=O)N(Cc3ccco3)C1=C[C@H](C1CCCC1)O[C@@H]2C` gave TTR transcr act -0.2.
For CCCCCCCCN1C(=O)[C@@H](CC(=O)NCC2CCCCC2)C[C@@]2(C(=O)OC)C1=C[C@H](C(C)C)O[C@@H]2C1CC1 the results were TTR transcr act 0.7.
COc1cccc(CN2CCN(S(=O)(=O)c3ccccc3)CC2)c1OC was read as TTR transcr act 8.1.
For CC(=O)c1c(C)nc(C)nc1NC(=O)Cc1ccccc1 the results were TTR transcr act 1.4.
`O=C(CN1CCN(Cc2ccc3c(c2)OCO3)CC1)Nc1ccc(F)cc1` gave TTR transcr act 1.4.
Screening CCCC[C@H]1C2CC(OC(=O)NCCCC(=O)OCC)C(C2)[C@H]2CCCCN21 (stereo partly drawn) returned TTR transcr act 2.1.
Screening CC1CCCN(c2cccc3c2S(=O)(=O)N(Cc2cccc(Cl)c2)[C@@H](C)[C@H](c2ccccc2)O3)C1 (stereo partly drawn) returned TTR transcr act 1.3.
For COC(=O)C1CN(CCO)CCS(=O)(=O)N1Cc1cn(Cc2cccc(Cl)c2)nn1 (stereo not drawn) the results were TTR transcr act -0.1.
Screening C#CCNC(=O)C[C@H]1C[C@@]2(C(=O)OC)C(=C[C@H](COCc3ccccc3)O[C@@H]2C)N(CCc2ccc(OC)c(OC)c2)C1=O returned TTR transcr act 1.6.
For C[C@H](CO)N1C[C@H](C)[C@@H](CN(C)C(=O)NC2CCCC2)Oc2cc(Br)ccc2S1(=O)=O the results were TTR transcr act 17.9*, HuH7 TTR inh -10.1 and TTR up confirm 2.4.
Screening FC(F)(F)c1ccccc1Cn1ccc2ccc(-c3ccc4ccn(Cc5ccccc5C(F)(F)F)c4c3)cc21 returned TTR transcr act 18.2*, HuH7 TTR inh -6.1 and TTR up confirm -0.4.
`COc1ccc(S(=O)(=O)N2CCCC2C(=O)NCc2ccccc2Cl)cc1` (stereo not drawn) gave TTR transcr act -1.6.
For CCn1c(N2CCN(S(=O)(=O)c3ccc(OC)cc3)CC2)nc2ccccc21 the results were TTR transcr act 13.9*, HuH7 TTR inh -11.7 and TTR up confirm -0.9.
For COC(=O)C[C@@H]1C=C[C@@H](NS(=O)(=O)c2ccccc2OC)[C@@H](CO)O1 the results were TTR transcr act 0.4.
CCCCCCCCN1C(=O)[C@@H](CC(=O)NCc2cccc(C(F)(F)F)c2)C[C@@]2(C(=O)OC)C1=C[C@H](COCc1ccccc1)O[C@@H]2C was read as TTR transcr act 0.8.
Screening COC(=O)C1CN(C(=O)OC(C)(C)C)C2=C1C(=O)CC(C)(C(=O)OC(C)(C)C)C2 (stereo not drawn) returned TTR transcr act 3.0.
C[C@H]1COc2cc(N3CCSCC3)ccc2S(=O)(=O)N1C was read as TTR transcr act 0.2.

Screening data: PubChem, The Scripps Research Institute Molecular Screening Center
